Test results as given in PMC7862700, “An all-to-all approach to the identification of sequence-specific readers for epigenetic DNA modifications on cytosine”.

Columns and labels:
Experiment in all cases: DAPPL (digital affinity profiling via proximity ligation, sequencing); 10 mM Tris-HCl pH 7.5, 50 mM NaCl, 1 mM DTT, 4% glycerol, room temperature, 30 min; GST-TFs on glutathione beads, 16-mer random dsDNA library, 0.1% formaldehyde crosslink after washing; high values mean tight binding
FLI1 = target: T1, FLI1 (Homo sapiens, UniProt Q01543 1-452); settings: protein: recombinant; tags: N-terminal GST; dsDNA, one strand shown
T1 sequence: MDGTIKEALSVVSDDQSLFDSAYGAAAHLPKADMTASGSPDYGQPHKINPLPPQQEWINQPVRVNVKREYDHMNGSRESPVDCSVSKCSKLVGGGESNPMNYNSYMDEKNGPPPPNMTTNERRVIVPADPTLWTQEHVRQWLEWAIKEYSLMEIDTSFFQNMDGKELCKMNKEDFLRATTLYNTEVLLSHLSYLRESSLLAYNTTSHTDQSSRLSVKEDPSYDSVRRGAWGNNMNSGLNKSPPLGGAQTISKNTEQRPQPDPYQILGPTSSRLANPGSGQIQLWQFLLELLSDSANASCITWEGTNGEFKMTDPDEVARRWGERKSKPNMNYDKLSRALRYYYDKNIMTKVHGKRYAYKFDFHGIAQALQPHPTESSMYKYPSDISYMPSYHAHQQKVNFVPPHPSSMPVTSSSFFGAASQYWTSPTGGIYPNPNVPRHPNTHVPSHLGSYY
Outline: (§1)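 A tag-only sample was pooled with DNA-barcoded human transcription factors that had been expressed in yeast as GST fusions and captured on glutathione beads. The pools were incubated for 30 min at room temperature with 200 nmole of a random double-stranded 16-mer DNA library in Tris/NaCl/DTT/glycerol buffer, then washed, crosslinked with 0.1% formaldehyde, proximity-ligated (BsaI/T4 ligase, 1 h, 37 °C), PCR-amplified and sequenced on an Illumina NextSeq500. Binding signal is each hexamer's read frequency for a factor divided by its frequency for the tag-only sample.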

ELK1 = target: T2, ELK1 (Homo sapiens, UniProt P19419 1-428); settings: protein: recombinant; tags: N-terminal GST; dsDNA, one strand shown
T2 sequence: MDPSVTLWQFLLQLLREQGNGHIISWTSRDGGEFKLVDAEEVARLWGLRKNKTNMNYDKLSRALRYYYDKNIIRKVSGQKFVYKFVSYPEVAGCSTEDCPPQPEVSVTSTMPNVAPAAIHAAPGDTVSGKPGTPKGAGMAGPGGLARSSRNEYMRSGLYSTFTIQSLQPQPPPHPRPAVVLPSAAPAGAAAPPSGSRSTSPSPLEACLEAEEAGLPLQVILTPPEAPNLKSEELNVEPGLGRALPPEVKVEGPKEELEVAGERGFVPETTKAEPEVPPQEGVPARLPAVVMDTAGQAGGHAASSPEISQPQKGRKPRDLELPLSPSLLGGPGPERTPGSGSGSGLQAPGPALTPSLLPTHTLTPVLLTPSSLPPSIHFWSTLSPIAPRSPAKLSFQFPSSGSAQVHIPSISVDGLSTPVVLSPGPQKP
Outline: as §1

GABPA = target: T3, GABPA (Homo sapiens, UniProt Q06546 1-454); settings: protein: recombinant; tags: N-terminal GST; dsDNA, one strand shown
T3 sequence: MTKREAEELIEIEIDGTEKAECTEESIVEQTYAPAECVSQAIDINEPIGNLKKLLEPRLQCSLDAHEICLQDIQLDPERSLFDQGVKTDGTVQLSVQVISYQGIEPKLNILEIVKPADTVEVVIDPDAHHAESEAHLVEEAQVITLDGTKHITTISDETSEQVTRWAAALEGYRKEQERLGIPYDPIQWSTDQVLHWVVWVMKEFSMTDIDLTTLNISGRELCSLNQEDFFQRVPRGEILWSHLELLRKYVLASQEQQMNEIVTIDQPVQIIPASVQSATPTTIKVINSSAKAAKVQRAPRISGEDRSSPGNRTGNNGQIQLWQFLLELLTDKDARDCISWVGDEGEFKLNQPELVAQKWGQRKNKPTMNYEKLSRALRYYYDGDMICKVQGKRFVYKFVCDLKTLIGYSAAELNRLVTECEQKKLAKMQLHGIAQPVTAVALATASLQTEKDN
Outline: as §1

ERG = target: T4, ERG (Homo sapiens, UniProt P11308 1-479); settings: protein: recombinant; tags: N-terminal GST; dsDNA, one strand shown
T4 sequence: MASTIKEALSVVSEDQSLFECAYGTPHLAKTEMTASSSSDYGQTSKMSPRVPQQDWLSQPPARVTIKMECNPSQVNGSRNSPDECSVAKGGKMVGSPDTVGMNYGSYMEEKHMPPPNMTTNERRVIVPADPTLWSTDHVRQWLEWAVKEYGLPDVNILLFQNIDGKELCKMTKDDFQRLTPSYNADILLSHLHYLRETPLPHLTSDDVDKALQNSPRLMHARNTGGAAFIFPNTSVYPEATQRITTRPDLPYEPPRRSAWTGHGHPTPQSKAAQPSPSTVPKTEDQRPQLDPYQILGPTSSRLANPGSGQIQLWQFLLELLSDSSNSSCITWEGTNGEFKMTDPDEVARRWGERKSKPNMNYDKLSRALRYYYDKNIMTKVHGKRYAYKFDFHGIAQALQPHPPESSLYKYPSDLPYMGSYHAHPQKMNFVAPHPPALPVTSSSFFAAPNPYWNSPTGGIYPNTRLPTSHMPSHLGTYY
Outline: as §1

ELF1 = ELF1 (Homo sapiens, UniProt P32519 1-619); settings: protein: recombinant; tags: N-terminal GST; dsDNA, one strand shown
ELF1, sequence (P32519 whole entry): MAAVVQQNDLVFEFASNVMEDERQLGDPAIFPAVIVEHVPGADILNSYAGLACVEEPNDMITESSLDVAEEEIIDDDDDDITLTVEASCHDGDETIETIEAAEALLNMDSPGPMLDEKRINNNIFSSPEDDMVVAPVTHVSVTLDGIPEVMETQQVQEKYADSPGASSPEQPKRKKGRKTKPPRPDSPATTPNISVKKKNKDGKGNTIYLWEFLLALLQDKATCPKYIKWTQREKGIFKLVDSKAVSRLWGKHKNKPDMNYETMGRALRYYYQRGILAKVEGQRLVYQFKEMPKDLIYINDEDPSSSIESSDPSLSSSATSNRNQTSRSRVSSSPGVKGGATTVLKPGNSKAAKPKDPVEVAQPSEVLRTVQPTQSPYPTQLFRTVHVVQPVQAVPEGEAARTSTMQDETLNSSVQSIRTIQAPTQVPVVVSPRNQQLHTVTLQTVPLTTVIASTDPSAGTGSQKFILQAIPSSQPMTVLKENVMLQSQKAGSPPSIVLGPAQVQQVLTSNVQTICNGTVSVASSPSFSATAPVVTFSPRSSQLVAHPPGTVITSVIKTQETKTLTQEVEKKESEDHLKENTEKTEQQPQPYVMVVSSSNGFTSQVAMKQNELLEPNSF
Outline: as §1

EHF = target: T5, EHF (Homo sapiens, UniProt Q9NZC4 1-300); settings: protein: recombinant; tags: N-terminal GST; dsDNA, one strand shown
T5 sequence: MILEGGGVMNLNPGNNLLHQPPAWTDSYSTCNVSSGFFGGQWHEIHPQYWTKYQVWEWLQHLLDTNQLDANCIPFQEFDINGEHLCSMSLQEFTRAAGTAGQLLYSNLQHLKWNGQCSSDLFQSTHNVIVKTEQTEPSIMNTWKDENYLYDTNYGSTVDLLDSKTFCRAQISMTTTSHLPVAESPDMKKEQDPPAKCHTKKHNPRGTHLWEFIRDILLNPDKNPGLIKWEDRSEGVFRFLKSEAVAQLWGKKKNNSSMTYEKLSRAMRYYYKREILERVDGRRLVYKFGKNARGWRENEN
Outline: as §1

SPI1 = SPI1 (Homo sapiens, UniProt P17947 1-270); settings: protein: recombinant; tags: N-terminal GST; dsDNA, one strand shown
Outline: as §1

SPIB = SPIB (Homo sapiens, UniProt Q01892 1-262); settings: protein: recombinant; tags: N-terminal GST; dsDNA, one strand shown
SPIB, sequence (Q01892 whole entry): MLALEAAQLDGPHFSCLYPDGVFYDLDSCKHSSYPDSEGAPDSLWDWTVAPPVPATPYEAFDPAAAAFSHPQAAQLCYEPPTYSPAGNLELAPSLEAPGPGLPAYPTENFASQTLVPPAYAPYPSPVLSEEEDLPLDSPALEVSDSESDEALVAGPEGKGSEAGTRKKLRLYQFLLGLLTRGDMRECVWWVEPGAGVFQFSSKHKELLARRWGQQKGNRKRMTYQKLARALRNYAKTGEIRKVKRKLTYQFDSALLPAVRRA
Outline: as §1

ELK3 = target: T6, ELK3 (Homo sapiens, UniProt P41970 1-407); settings: protein: recombinant; tags: N-terminal GST; dsDNA, one strand shown
T6 sequence: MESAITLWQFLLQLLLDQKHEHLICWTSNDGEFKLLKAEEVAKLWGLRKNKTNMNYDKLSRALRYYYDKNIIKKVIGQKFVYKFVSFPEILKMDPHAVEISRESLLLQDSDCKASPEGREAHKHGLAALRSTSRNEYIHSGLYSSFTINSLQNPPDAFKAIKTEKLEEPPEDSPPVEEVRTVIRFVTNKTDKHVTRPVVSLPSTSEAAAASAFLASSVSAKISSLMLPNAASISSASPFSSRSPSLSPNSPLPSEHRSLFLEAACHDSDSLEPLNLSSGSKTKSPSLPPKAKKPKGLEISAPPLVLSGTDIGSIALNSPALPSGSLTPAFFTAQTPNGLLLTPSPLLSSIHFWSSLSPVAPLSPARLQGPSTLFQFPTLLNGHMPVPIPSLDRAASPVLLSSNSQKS
Outline: as §1

FEV = target: T7, FEV (Homo sapiens, UniProt Q99581 1-238); settings: protein: recombinant; tags: N-terminal GST; dsDNA, one strand shown
T7 sequence: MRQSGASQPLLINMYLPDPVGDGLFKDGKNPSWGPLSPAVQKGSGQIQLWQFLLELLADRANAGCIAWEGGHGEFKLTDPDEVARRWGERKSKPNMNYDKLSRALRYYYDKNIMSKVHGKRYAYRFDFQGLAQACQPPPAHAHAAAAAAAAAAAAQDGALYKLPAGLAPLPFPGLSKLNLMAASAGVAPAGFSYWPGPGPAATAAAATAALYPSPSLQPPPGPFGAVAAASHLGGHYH
Outline: as §1

ETV5 = ETV5 (Homo sapiens, UniProt P41161 1-510); settings: protein: recombinant; tags: N-terminal GST; dsDNA, one strand shown
ETV5, sequence (P41161 whole entry): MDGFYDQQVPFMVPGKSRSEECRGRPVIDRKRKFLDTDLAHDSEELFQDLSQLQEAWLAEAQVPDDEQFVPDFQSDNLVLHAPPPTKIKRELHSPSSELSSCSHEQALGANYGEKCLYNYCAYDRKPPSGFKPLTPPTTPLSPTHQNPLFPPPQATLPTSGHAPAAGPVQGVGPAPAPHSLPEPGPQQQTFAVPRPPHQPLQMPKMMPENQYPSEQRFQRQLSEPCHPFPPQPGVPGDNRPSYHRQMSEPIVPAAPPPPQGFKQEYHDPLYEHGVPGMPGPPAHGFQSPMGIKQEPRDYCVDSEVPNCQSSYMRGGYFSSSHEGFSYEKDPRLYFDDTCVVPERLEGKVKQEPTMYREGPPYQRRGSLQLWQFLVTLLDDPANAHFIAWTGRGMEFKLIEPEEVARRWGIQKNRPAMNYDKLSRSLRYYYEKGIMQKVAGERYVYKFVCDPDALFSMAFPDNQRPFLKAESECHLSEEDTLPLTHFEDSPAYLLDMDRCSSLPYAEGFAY
Outline: as §1

HSF1 = HSF1 (Homo sapiens, UniProt Q00613 1-529); settings: protein: recombinant; tags: N-terminal GST; chain copies: 3; dsDNA, one strand shown
HSF1, sequence (Q00613 whole entry): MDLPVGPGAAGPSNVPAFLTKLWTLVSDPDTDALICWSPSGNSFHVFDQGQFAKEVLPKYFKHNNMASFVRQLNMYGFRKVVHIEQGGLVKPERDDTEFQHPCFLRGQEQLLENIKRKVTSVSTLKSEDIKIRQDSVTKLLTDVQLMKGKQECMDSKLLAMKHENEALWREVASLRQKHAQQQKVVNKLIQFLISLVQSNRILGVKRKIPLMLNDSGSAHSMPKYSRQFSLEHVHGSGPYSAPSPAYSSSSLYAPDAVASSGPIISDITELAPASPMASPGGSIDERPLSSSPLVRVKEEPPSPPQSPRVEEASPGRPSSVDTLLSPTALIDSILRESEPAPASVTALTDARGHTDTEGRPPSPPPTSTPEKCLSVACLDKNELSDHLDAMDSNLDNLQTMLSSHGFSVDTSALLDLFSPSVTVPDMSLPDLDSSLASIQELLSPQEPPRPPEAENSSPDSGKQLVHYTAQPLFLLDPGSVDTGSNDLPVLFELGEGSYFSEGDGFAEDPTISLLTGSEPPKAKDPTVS
Outline: as §1

SPIC = target: T8, SPIC (Homo sapiens, UniProt Q8N5J4 1-248); settings: protein: recombinant; tags: N-terminal GST; dsDNA, one strand shown
T8 sequence: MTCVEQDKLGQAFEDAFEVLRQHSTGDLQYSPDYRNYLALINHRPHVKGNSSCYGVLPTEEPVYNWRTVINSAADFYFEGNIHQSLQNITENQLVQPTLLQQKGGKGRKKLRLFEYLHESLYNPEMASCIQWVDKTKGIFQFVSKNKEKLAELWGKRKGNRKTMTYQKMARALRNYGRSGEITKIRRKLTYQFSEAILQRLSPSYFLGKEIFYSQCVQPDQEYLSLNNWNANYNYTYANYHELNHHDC
Outline: as §1

ELF4 = ELF4 (Homo sapiens, UniProt Q99607 1-663); settings: protein: recombinant; tags: N-terminal GST; dsDNA, one strand shown
ELF4, sequence (Q99607 whole entry): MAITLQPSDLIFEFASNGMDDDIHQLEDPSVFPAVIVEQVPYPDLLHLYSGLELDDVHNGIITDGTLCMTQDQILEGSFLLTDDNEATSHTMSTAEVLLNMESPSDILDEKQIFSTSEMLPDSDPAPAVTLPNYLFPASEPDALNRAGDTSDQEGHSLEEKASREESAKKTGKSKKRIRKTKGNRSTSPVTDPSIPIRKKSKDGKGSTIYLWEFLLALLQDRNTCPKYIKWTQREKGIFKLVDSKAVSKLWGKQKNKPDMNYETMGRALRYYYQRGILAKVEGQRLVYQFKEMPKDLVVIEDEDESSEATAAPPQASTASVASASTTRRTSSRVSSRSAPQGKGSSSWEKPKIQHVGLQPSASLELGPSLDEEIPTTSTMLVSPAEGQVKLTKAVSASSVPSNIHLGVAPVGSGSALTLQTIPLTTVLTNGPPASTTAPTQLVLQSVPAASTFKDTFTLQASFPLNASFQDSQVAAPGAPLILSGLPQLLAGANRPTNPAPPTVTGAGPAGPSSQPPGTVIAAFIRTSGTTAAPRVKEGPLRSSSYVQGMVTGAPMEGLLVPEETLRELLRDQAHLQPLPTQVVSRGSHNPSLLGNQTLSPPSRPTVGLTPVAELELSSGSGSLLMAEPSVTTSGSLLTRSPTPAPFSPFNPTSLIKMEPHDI
Outline: as §1

ELK4 = target: T9, ELK4 (Homo sapiens, UniProt P28324-2 1-405); settings: protein: recombinant; tags: N-terminal GST; dsDNA, one strand shown
T9 sequence: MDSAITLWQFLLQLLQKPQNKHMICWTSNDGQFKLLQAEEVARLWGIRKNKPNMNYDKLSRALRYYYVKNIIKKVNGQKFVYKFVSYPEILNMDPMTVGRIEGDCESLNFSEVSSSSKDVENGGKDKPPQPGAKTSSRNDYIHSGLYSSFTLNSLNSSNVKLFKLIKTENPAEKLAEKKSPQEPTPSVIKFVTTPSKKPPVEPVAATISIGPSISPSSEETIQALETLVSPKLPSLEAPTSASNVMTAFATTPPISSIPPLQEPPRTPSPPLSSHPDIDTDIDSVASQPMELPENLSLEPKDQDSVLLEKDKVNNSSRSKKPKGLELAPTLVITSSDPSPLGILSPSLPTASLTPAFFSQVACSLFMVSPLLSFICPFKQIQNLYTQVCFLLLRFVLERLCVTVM
Outline: as §1

ETV2 = target: T10, ETV2 (Homo sapiens, UniProt O00321 1-342); settings: protein: recombinant; tags: N-terminal GST; dsDNA, one strand shown
T10 sequence: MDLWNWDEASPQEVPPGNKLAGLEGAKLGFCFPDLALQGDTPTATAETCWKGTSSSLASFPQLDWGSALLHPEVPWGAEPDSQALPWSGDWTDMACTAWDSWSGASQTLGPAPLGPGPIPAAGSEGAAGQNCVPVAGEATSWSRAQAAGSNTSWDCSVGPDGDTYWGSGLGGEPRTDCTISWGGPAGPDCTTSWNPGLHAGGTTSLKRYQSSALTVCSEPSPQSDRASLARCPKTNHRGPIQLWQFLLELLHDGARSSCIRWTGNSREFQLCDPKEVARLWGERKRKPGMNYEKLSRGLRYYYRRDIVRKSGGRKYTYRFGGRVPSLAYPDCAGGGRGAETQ
Outline: as §1

ELF3 = target: T11, ELF3 (Homo sapiens, UniProt P78545 1-371); settings: protein: recombinant; tags: N-terminal GST; dsDNA, one strand shown
T11 sequence: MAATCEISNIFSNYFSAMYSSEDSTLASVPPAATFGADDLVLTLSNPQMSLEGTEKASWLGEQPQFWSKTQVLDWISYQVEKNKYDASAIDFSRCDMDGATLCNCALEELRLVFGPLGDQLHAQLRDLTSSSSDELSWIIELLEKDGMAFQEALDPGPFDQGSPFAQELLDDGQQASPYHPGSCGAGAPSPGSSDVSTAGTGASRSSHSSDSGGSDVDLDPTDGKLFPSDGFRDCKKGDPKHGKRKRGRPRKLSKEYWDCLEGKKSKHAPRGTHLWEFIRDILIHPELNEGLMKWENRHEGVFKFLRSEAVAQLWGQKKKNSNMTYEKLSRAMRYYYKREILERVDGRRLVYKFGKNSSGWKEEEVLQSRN
Outline: as §1

CRX = CRX (Homo sapiens, UniProt O43186 1-299); settings: protein: recombinant; tags: N-terminal GST; dsDNA, one strand shown
CRX, sequence (O43186 whole entry): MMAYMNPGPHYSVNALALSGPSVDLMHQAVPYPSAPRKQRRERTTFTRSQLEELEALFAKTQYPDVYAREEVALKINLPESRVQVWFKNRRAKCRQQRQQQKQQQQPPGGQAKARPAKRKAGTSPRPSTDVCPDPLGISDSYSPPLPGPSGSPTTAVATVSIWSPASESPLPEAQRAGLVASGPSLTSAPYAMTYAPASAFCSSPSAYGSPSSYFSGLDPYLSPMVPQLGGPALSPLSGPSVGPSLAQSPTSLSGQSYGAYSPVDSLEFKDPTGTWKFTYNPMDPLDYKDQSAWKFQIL
Outline: as §1

ETV1 = ETV1 (Homo sapiens, UniProt P50549 1-477); settings: protein: recombinant; tags: N-terminal GST; dsDNA, one strand shown
ETV1, sequence (P50549 whole entry): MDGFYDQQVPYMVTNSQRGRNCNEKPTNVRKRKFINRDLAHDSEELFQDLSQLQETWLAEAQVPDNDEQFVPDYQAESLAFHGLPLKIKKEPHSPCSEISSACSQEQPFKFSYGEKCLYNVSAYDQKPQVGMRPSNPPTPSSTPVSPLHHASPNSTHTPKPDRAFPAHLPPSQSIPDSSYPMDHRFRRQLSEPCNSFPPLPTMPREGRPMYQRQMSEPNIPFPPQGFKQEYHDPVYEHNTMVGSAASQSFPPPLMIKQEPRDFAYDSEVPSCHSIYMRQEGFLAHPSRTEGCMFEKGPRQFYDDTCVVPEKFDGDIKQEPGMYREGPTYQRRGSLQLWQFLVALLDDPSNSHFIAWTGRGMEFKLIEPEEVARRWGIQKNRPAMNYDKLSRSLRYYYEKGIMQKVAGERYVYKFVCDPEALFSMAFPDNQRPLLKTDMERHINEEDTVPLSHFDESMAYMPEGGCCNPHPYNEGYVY
Outline: as §1

Sequence: AATGCA
- binding signal (FLI1): 1.25 fold enrichment (6-mer frequency, TF over GST control)
- binding signal (ELK1): 1.28 fold enrichment (6-mer frequency, TF over GST control)
- binding signal (GABPA): 1.28 fold enrichment (6-mer frequency, TF over GST control)
- binding signal (ERG): 1.29 fold enrichment (6-mer frequency, TF over GST control)
- binding signal (ELF1): 1.27 fold enrichment (6-mer frequency, TF over GST control)
- binding signal (EHF): 1.25 fold enrichment (6-mer frequency, TF over GST control)
- binding signal (SPI1): 1.21 fold enrichment (6-mer frequency, TF over GST control)
- binding signal (SPIB): 1.34 fold enrichment (6-mer frequency, TF over GST control)
- binding signal (ELK3): 1.3 fold enrichment (6-mer frequency, TF over GST control)
- binding signal (FEV): 1.31 fold enrichment (6-mer frequency, TF over GST control)
- binding signal (ETV5): 1.29 fold enrichment (6-mer frequency, TF over GST control)
- binding signal (HSF1): 1.11 fold enrichment (6-mer frequency, TF over GST control)
- binding signal (SPIC): 1.28 fold enrichment (6-mer frequency, TF over GST control)
- binding signal (ELF4): 1.3 fold enrichment (6-mer frequency, TF over GST control)
- binding signal (ELK4): 1.31 fold enrichment (6-mer frequency, TF over GST control)
- binding signal (ETV2): 1.25 fold enrichment (6-mer frequency, TF over GST control)
- binding signal (ELF3): 1.33 fold enrichment (6-mer frequency, TF over GST control)
- binding signal (CRX): 1.14 fold enrichment (6-mer frequency, TF over GST control)
- binding signal (ETV1): 1.25 fold enrichment (6-mer frequency, TF over GST control)
